Test results taken from PubChem BioAssay AID1347069 (National Center for Advancing Translational Sciences (NCATS), 2019).
Screen size: about 44,000 compounds; fewer than 10 were called active. These entries were drawn from the full list. A number with no mark means an inactive call. Calls follow the shape of the dose curve; as a rule, active = well fitted inhibition curve with a large enough effect; inconclusive = small, poorly fitted or top-dose-only effect; inactive = flat fitted curve, though single readings scatter.

What follows are molecules tested against Tumor susceptibility gene 101 protein (Homo sapiens) (UniProt Q99816) (assay: qHTS Validation Assay for Inhibitors of HIV-1 Budding by Blocking the Interaction of PTAP/TSG101: Sytravon Library Screen). Settings: Fluorescence polarization, FITC-PTAP peptide/Tsg101, 20 min; series mostly up to 115 µM; activity change, negative = inhibition: at the top concentration.
Sequence of Tumor susceptibility gene 101 protein (Homo sapiens) (Q99816 whole entry, looked up): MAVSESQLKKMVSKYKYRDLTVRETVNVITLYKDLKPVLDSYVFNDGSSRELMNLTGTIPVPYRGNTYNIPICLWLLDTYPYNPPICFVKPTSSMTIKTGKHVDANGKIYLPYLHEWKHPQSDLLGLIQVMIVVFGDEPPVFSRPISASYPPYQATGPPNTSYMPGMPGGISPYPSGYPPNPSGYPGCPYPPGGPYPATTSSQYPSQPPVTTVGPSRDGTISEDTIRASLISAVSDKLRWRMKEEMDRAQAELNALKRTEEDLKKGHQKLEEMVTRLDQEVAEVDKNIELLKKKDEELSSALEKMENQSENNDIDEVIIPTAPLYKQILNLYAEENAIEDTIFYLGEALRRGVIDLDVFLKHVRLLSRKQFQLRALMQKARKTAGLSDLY
Text: Stages of the HIV-1 replication cycle, specifically virus assembly and release, provide underexploited targets for the development of novel antiviral inhibitors. The late stages of HIV-1 replication are mediated by the Gag precursor protein, Pr55Gag. Expression of Pr55Gag is both necessary and sufficient for the production of virus-like particles from Gag-expressing cells. The Gag protein hijacks key host proteins involved in endocytic machinery of the host cell to promote endosomal processing and viral budding. The budding process requires a direct interaction between a […] (PTAP) motif in the p6 domain of Gag and the cellular endosomal sorting protein known as Tsg101. In this way, the Gag PTAP motif promotes the host cells to recruit viral particles to the plasma membrane where the new viral particles are released, effectively turning the host cells into viral factories. A fluorescence polarization assay has been developed to quantitatively measure the PTAP-Tsg101 interaction which can be used to screen for inhibitors of this interaction. This assay was run against the NCGC Sytravon Library collection. NIH Molecular Libraries Probe Production Network [MLPCN] NIH Chemical Genomics Center [NCGC] Grant: R03 MH087464-01A1 PI Name: Dr. Eric Freed, NCI
Two uL of the Tsg101 binding domain in buffer (10 mM HEPES pH 7.5; 0.15 M NaCl, 0.01% Tween 20; 3 mM EDTA;0.1 mM TCEP) was dispensed into Greiner black MB 1536-well plates (final concentration 10 uM). Then, 23 nL of compounds or DMSO were delivered to each well using a pin tool. Finally, 2 uL of a FITC-labeled peptide containing the PTAP motif (1) in the same buffer was dispensed (50 nM final concentration) and the binding was allowed to proceed for 20 min. at r.t. Fluorescent polarization was determined using FITC excitation and polarized emission filters on a Perkin Elmer Envision. Assay cut-off (positive/negative criteria): Actives defined by CRC class, <25 µM; Efficacy <60% inhibition. The total fluorescent intensity from S and P channels will be used to flag fluorescent compounds.
For activity change, negative = inhibition in this document: 0% is about no effect.
Potency is read from the fitted curve at half-maximal effect.

SMILES | activity change, negative = inhibition | Potency
COc1ccc(S(=O)(=O)c2c(Nc3cccc(Cl)c3)sc(C(=O)c3ccccc3)c2N)cc1 | 1.26% | –
O=C(Cn1ncc2c3ccccc3n(Cc3ccccc3)c2c1=O)NC1CCCCCC1 | -1.3% | –
Cc1cc(C)c2oc(C(=O)Nc3c(C(=O)Nc4ccccc4)oc4ccccc34)cc(=O)c2c1 | -3.4% | –
COc1cccc(C(=O)Nc2ccc(-c3cc(C(F)(F)F)nn3-c3ccccc3)cc2)c1 | -5.37% | –
Cc1nnc(N2CCC(C(=O)Nc3ccc(F)cc3)CC2)c2nn(-c3ccc(Cl)cc3)c(C)c12 | -0.22% | –
O=C(COc1ccc(Cl)cc1)N(Cc1ccco1)Cc1ccco1 | 1.1% | –
Cc1ccc(OCC(=O)OCc2cc(=O)n3nc(C4CC4)sc3n2)cc1 | -7.51% | –
CCOC(=O)C(Cc1ccccc1)NC(=O)CCc1c(C)nc2c(c(C)nn2-c2ccc(C)c(C)c2)c1C (centres undefined) | -0.632% | –
CCOC(=O)C1CCN(c2nc3c(S(=O)(=O)c4ccc(CC)cc4)nnn3c3ccc(Cl)cc23)CC1 | 3.23% | –
COc1ccc(-c2nc3ccc(C(=O)NCc4ccc(C)cc4)cc3nc2-c2ccc(OC)cc2)cc1 | -6.79% | –
COc1ccc(-c2nc3sc(CCNS(=O)(=O)c4ccc(F)c(C)c4)c(C)n3n2)cc1 | -2.15% | –
COc1ccc2c(c1)Cc1sc(NC(=O)c3ccccc3Br)nc1-2 | -15.5% | –
COc1ccc(NC(=O)Nc2cccc(-c3noc(C)n3)c2)cc1 | -0.369% | –
CCCCOc1ccc(CN2C(=O)C(=O)c3cc(Br)cc(C)c32)cc1OC | 3.1% | –
Cc1ccccc1-n1c(=O)c2ccccc2n(Cc2ccc(F)cc2)c1=O | -2.61% | –
CC1CCc2noc(NC(=O)c3ccc([N+](=O)[O-])cc3)c2C1 (centres undefined) | 12.5% | –
CCCCNC(=O)C1CCCN(c2nnc(C)c3c(C)n(-c4ccc(Cl)cc4)nc23)C1 (centres undefined) | -6.8% | –
COC(=O)c1ccc(NC(=O)c2cnn(-c3ccc(Cl)cc3)c2C2CCN(C(=O)OC(C)(C)C)CC2)cc1 | -0.729% | –
N#Cc1nc(/C=C/c2ccc(F)cc2)oc1NC1CCCCC1 | 0.943% | –
Cc1cccc(N(C)C(=O)CS(=O)(=O)c2cccc3nsnc23)c1 | -1.31% | –
Cc1ccc(NC(=O)CN2C(=O)CC(C)Sc3ccccc32)c(C)c1 (centres undefined) | 3.04% | –
CCc1ccc(CNC(=O)c2ccc(CS(=O)c3ccc(Br)cc3)o2)cc1 (centres undefined) | -1.78% | –
COc1cc(CN(C(=O)c2ccccc2Br)c2ccccn2)cc(OC)c1OC | 1.54% | –
CCOC(=O)c1ccc(NC(=O)C2CCN(S(=O)(=O)c3ccc4c(c3)CCCC(=O)N4)CC2)cc1 | -0.0606% | –

SMILES | activity change, negative = inhibition | Potency
CSc1ccc(C2c3c(oc4ccccc4c3=O)C(=O)N2CCCN2CCOCC2)cc1 (centres undefined) | -5.71% | –
O=C(c1ccc2c(c1)N(Cc1ccccc1)C(=O)c1ccccc1S2(=O)=O)N1CCC(Cc2ccccc2)CC1 | -1.43% | –
Cc1cccc(NC(=O)c2cc3c(C)nn(-c4ccccc4)c3s2)c1 | -2.19% | –
CCOc1cccc(C(=O)Nc2nnc(S(=O)(=O)N(C)c3ccc(C)cc3)s2)c1 | 4.37% | –
CCCN(CCC)CCCNC(=O)Cn1cc2c(n1)-c1c(oc(C(=O)N3CCCC3)c1C)CC2 | 0.792% | –
COc1cc(C(=O)N2CCN(c3ccc(Nc4ccc(C)cc4)nn3)CC2)cc(OC)c1OC | -0.737% | –
Cc1nc2ccc(S(=O)(=O)N(CC(=O)Nc3ccc(F)cc3)Cc3ccccc3)cc2s1 | 1.33% | –
CCc1nn(CC(=O)Nc2cc(C)cc(C)c2)c(=O)c2cc3sccc3n12 | 2.57% | –
CCOc1ccc(C2C(=O)N(C3CCCCC3)CC(=O)N2CCC2=CCCCC2)cc1OC (centres undefined) | -8.4% | –
CC(=O)c1ccc(NC(=O)CSc2c(C(C)C)cnc3c2c(=O)n(C)c(=O)n3C)cc1 | -0.533% | –
Cc1ccc(C2c3[nH]c4ccccc4c3CCN2C(=O)c2cccc(C)c2)cc1 (centres undefined) | 0.206% | –
COc1ccccc1Nc1nc(N)nc(N)c1S(=O)(=O)c1ccccc1 | 2.79% | –
COc1ccc(Cc2nc3ccc(C(=O)NCc4ccccc4C)cc3o2)cc1 | 0.514% | –
CCc1ccc(S(=O)(=O)Nc2cc3c(C(=O)OCc4ccccc4)c(C)oc3c3ccccc23)cc1 | 8.08% | –
Cc1ccc(Cl)cc1N1CCN(C(=O)c2cccn3c(=O)c4cc(Cl)ccc4nc23)CC1 | 1.96% | –
CCCCCn1c(CCCNC(=O)c2ccccc2OC)nc2ccccc21 | -6.58% | –
COc1cccc(Cn2c(SCc3ccc(C(=O)N4CCC(C)CC4)cc3)nc3ccncc32)c1 | -3.99% | –
CCCCNC(=O)c1cc(-c2ccc(Cl)c(Cl)c2)on1 | 0.656% | –
COc1cccc(CNC(=O)CCc2nc(-c3ccc(C)cc3)no2)c1 | 0.0869% | –
CSc1ccc(CCNC(=O)c2ccc3c(c2)nc2n3CCOC2)cc1 | 1.68% | –
COc1ccc(OC)c(NC(=O)CSC2=Nc3ccccc3C3=NC(CC(=O)NCc4ccc(F)cc4)C(=O)N23)c1 (centres undefined) | 1.59% | –
O=C(CNS(=O)(=O)c1cccs1)N1CCN(c2ccccc2Cl)CC1 | 1.11% | –
CCOC(=O)N1CCc2c(sc3c2c(=O)n(-c2ccc(CC)cc2)c(=O)n3C)C1 | 0.351% | –
CC(C)c1ccc(OCC(=O)N(Cc2ccc(N(C)C)cc2)C2CCS(=O)(=O)C2)cc1 (centres undefined) | -7.04% | –

SMILES | activity change, negative = inhibition | Potency
COc1ccc(CNC(=O)c2cc3c(=O)[nH]c4ccccc4c3s2)cc1 | -0.283% | –
Cc1ccc(C(=O)Nc2ccc(C(=O)O)cc2)cc1S(=O)(=O)Nc1ccccc1 | -1.08% | –
CCc1ccccc1N(C)C(=O)C1CCCN(c2ncnc3onc(-c4ccc(F)cc4)c23)C1 (centres undefined) | -3.7% | –
COc1ccccc1CNC(=O)c1ccc(NC(=O)N2CC(C)Sc3ccccc32)cc1 (centres undefined) | -5.63% | –
CCOCCCNC(=O)c1c(NC(=O)Cc2coc3c(C)c(C)ccc23)sc2c1CCC2 | -5.83% | –
COc1ccc(Cl)cc1NC(=O)CSc1nc(=O)[nH]c2c1CCCC2 | -2.93% | –
COc1ccc(N2C(=O)CS(=O)(=O)C23C(=O)N(Cc2ccc(C)cc2)c2ccccc23)cc1Cl (centres undefined) | 2.62% | –
CC(C)(C)c1ccc(C(=O)N2CCC(c3nc(-c4ccc(S(=O)(=O)N5CCCC5)cc4)no3)CC2)cc1 | -4.06% | –
COc1ccc(-n2c(SCC(=O)Nc3ccc(Cl)c(C)c3)nc3n[nH]c(C)c3c2=N)cc1 | -0.559% | –
CNC(=O)c1ccc(-c2nc(CN3CCc4ccccc43)c(C)o2)cc1 | -3.21% | –
Cc1cc(C)c2sc(NC(=O)c3ccc(S(=O)(=O)N4CCCC4)cc3)nc2c1 | 4.94% | –
COc1cccc(CNC(=O)c2ccc3c(Cl)c4c(nc3c2)CCCC4)c1 | 3.82% | –
CCOc1ccc(NC(=O)c2cc(S(=O)(=O)N3CCCC3)c[nH]2)cc1 | -8.6% | –
COc1cccc(C(=O)c2sc3nc(-c4ccccc4)cc(C(F)(F)F)c3c2N)c1 | – | 28.2 µM (active)
Cc1ccc(S(=O)(=O)c2nc(-c3cccs3)oc2N2CCCCC2)cc1 | -7.31% | –
CCOC(=O)c1[nH]c(C)c(CCC(=O)NCc2ccccc2C)c1C | 1.29% | –
CCOC(=O)c1c(NC(=O)c2ccc(S(=O)(=O)N(CC)CC)cc2)sc2c1CCCCC2 | -4.85% | –
CCCCN(C)CCCNC(=O)CN1N=C(c2ccc(OC)cc2)CCC1=O | 1.5% | –
O=C(COc1ccccc1F)Nc1ccc(C(=O)OCc2cc(=O)n3nc(C4CC4)sc3n2)cc1 | -2.26% | –
Cc1cc(OC(C)C(=O)Nc2sc3c(c2C(N)=O)CCCC3)ccc1Cl (centres undefined) | -0.431% | –
CCC(=O)Nc1ccccc1-c1nc2ccccc2n(CC(=O)Nc2ccc(C)c(C)c2)c1=O | -2.55% | –
CN1CCN(c2oc(-c3ccc(COc4ccc(Cl)cc4)o3)nc2C#N)CC1 | -1.61% | –
Cc1ccc2c(c1)c1c(c(=O)n(-c3ccccc3)c(=O)n1CC(=O)c1ccc(Cl)cc1)n2C | 0.738% | –
O=C(Nc1ccc2nc(SCC(=O)N3CCCc4ccccc43)sc2c1)c1ccc(F)cc1 | 7.03% | –

SMILES | activity change, negative = inhibition | Potency
Cc1nn(-c2ccc(N3CCCCC3)nn2)c(C)c1CCC(=O)NCc1ccccc1F | 1.09% | –
Cn1c(=O)c2c(-c3ccccc3Br)n(Cc3ccccc3)cc2n(C)c1=O | -2.21% | –
CCc1nnc(SCc2nc(-c3cccc(C)c3)oc2C)c2cc3sc(C)cc3n12 | 0.355% | –
O=C(c1cccc(Br)c1)N1CCN(Cc2cc(=O)n3nc(-c4ccccc4)sc3n2)CC1 | -0.0587% | –
Cc1cccc(-c2nc(SCC(=O)Nc3cc(C)on3)c3c(=O)n(C)c(=O)n(C)c3n2)c1 | -8.93% | –
CCOc1ccccc1C(=O)Nc1ccc2c(c1)N(C)C(=O)c1ccccc1S2 | -5.55% | –
COc1ccccc1C(=O)Nc1c(C(=O)N(C)Cc2ccccc2)sc2nc(C)c(Cl)c(C)c12 | -1.59% | –
COc1ccc(-c2cn3c(C)c(C(=O)Nc4cc(C)cc(C)c4)sc3n2)cc1 | 2.11% | –
Cc1cn(C)c(CC(=O)NCc2ccccc2)c1C(=O)O | -6.7% | –
CCOC(=O)C1CCC(CN(Cc2ccc(OC)cc2)S(=O)(=O)c2ccc(F)c(C(=O)Nc3cc(C)ccc3C)c2)CC1 (centres undefined) | -0.621% | –
O=C(O)c1ccc(Nc2nc(-c3ccccc3)c3cc(Br)ccc3n2)cc1 | -17.5% | –
Cc1ccc(OCCSc2nc(-c3cccs3)nc3cc(=O)[nH]n23)cc1Cl | 0.193% | –
COC(=O)CN1C(=O)CSc2ccc(S(=O)(=O)Nc3cc(C)ccc3C)cc21 | 0.45% | –
CC1(C)N=C(SCc2ccccc2Cl)c2ccccc2N1 | -5.04% | –
O=C(Nc1ccc2oc(-c3ccc(O)c(Br)c3)nc2c1)c1cc2ccccc2o1 | -4.46% | –
CCN1CCN(CCCNC(=O)c2ccc3c(c2)sc2nc(-c4ccc(OC)cc4)cn23)CC1 | -0.122% | –
O=C(C1CCC(Cn2c(=O)c3sccc3n(Cc3ccccc3F)c2=O)CC1)N1CCCCC1 (centres undefined) | -6.37% | –
CCOc1ccc(NC(=O)Cn2c(=O)n(CCCC(=O)NCc3ccc4c(c3)OCO4)c(=O)c3ccccc32)cc1 | -2.28% | –
COc1cc(CNCCSc2nnnn2C)ccc1OCc1ccc(Cl)cc1Cl | -9.59% | –
CSc1nn(Cc2cccc(C)c2)c(N)c1S(=O)(=O)c1ccccc1 | 5.53% | –
COc1ccc(NC(=O)c2sc3nc[nH]c(=O)c3c2C)cc1 | 2.47% | –
COc1ccc(NC(=O)CN2CCCN(Cc3ccccc3)S2(=O)=O)cc1 | 4.58% | –
